# Records with an inconclusive call do not appear. Calls of active or inactive are those of the source. Calls follow the shape of the dose curve; as a rule, active = well fitted inhibition curve with a large enough effect; inconclusive = small, poorly fitted or top-dose-only effect; inactive = flat fitted curve, though single readings scatter.
# Molecular target: RecQ-like DNA helicase BLM (Homo sapiens) (UniProt P54132)
# Assay: qHTS for Inhibitors of Bloom's syndrome helicase (BLM): Helicase ATPase Orthogonal Confirmatory Assay for SAR
# Description: Human RecQ DNA helicases participate in maintenance of genome stability and DNA repair. While other types of helicases have been explored as targets for drug development, members of the RecQ family have remained less well characterized. Mutations of the Bloom helicase gene have been associated with the rare human genetic disease called Bloom syndrome. […] Moreover, identified inhibitors can be used in cells and animal models to examine the consequences of inhibition on the survival of cancer cells where it has been shown that BLM plays an important role.
# A fluorescence-based, biochemical assay in 1536 well format was developed to evaluate inhibition of BLM DNA unwinding activity. This assay was used to screen the MLPCN library. […] This luminescence assay employs a purified BLM enzyme and a single stranded BLM oligo substrate ([…]). For this assay increase in luminescence signal is greater than or equal to 700 RLU. […]
# Three microliter of reaction buffer (25mM Tris-HCl pH 8.0, 50mM NaCl, 2mM MgCl2, 1mM DTT, and 0.01% Tween- 20, and 2nM BLM enzyme) was dispensed into a 1536-well assay plates (Greiner, solid white medium-binding) via Aurora Discovery BioRAPTR Flying Reagent Dispenser (FRD). […] After 30 min at room temperature, the luminescence signal was detected using the ViewLux CCD imager. […]
# RecQ-like DNA helicase BLM (Homo sapiens), sequence (P54132 whole entry, looked up): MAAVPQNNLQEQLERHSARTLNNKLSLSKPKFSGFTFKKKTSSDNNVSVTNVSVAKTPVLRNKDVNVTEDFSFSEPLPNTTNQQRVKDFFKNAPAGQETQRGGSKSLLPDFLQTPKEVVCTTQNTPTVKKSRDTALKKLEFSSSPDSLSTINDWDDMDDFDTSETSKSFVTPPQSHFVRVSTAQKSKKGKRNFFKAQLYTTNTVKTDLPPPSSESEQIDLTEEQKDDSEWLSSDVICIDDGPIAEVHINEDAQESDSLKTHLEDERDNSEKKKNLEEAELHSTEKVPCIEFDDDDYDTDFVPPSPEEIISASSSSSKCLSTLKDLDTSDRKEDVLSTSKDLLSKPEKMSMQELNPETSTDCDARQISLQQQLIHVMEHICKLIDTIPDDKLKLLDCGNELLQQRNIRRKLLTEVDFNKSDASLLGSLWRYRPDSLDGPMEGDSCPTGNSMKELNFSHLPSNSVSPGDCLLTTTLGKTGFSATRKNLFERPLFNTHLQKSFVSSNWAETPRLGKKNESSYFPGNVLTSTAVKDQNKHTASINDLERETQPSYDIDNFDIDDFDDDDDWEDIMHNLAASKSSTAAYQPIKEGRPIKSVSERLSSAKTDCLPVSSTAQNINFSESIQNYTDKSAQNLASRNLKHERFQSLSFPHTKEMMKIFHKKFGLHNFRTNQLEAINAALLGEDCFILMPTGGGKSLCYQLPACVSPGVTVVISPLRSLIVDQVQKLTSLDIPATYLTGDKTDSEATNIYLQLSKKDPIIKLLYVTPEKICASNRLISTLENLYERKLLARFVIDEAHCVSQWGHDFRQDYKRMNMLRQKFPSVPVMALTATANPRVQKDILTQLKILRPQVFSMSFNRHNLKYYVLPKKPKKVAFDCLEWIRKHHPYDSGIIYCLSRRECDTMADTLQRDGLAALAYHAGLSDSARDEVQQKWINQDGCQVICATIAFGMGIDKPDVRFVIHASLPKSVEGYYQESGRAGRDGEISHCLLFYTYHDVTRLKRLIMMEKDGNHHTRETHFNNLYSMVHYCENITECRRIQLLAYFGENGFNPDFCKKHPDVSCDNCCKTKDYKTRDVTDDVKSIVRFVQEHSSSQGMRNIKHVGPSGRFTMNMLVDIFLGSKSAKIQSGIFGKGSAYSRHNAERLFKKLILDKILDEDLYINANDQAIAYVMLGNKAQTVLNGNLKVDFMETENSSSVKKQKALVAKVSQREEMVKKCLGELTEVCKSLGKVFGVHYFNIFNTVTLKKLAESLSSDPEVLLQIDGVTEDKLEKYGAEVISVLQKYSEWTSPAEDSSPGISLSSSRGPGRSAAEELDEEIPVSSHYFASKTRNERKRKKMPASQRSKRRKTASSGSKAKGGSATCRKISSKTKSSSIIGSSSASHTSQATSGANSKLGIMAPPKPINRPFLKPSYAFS
smiles,measurement,value
N#Cc1ccc(NC(=O)Nc2nnc(-c3ccncc3)s2)cc1C(F)(F)F,outcome,inactive
